PubChem BioAssay (NCI)
Compounds without any hit were thinned out: in the full panel of roughly 83,000, 20% have a hit.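 Growth was measured after 48 h exposure to one concentration of compound in 96-well plates. Values under 10 count as active.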 Active and inactive are the calls of the source.

What was measured:
Test in all cases: NCI-60 one-dose screen, 48 h (100 = growth as untreated, 0 = no growth, -100 = all killed)
HCT-15 colon = conditions: 10 µM unless noted
SNB-75 CNS = conditions: 10 µM unless noted
SNB-19 CNS = conditions: 10 µM unless noted
U251 CNS = conditions: 10 µM unless noted
PC-3 prostate = conditions: 10 µM unless noted
SK-MEL-5 melanoma = conditions: 10 µM unless noted
UACC-62 melanoma = conditions: 10 µM unless noted
SK-MEL-28 melanoma = conditions: 10 µM unless noted
LOX IMVI melanoma = conditions: 10 µM

Measured: growth

CCOC(=O)c1ccc(NC(C)=O)o1
inactive: HCT-15 colon 106% | SNB-75 CNS 94.3% | SNB-19 CNS 97.1% | U251 CNS 94.1% | PC-3 prostate 95.8% | SK-MEL-5 melanoma 97.9% | UACC-62 melanoma 90.4% | SK-MEL-28 melanoma 118%

ClCC(Cl)[C@@H]1CC2C=CC1C2 (stereo partly specified)
inactive: HCT-15 colon 109% | SNB-75 CNS 93.6% | SNB-19 CNS 104% | U251 CNS 99.5% | PC-3 prostate 102% | SK-MEL-5 melanoma 99.1% | UACC-62 melanoma 98.7% | LOX IMVI melanoma 97.7% | SK-MEL-28 melanoma 106%

COc1cc(C(=O)O)c(O)c(C(C)(C)C)c1
inactive: HCT-15 colon 108% | SNB-75 CNS 96.8% | SNB-19 CNS 98.9% | U251 CNS 95.2% | PC-3 prostate 97.6% | SK-MEL-5 melanoma 96.5% | UACC-62 melanoma 104% | LOX IMVI melanoma 98.8% | SK-MEL-28 melanoma 109%

OCC1OC(n2ccc3c2ncn2ncnc32)C(O)C1O (stereo unspecified)
inactive: HCT-15 colon 26.9% | SNB-75 CNS 58.6% | SNB-19 CNS 50.3% | U251 CNS 78.6% | PC-3 prostate 14.6% | SK-MEL-5 melanoma 45.4% | UACC-62 melanoma 61.2% | LOX IMVI melanoma 12.9% | SK-MEL-28 melanoma 92.5%

S=C(NCc1ccccc1)N1CCC(CCCC2CCN(C(=S)NCc3ccccc3)CC2)CC1
inactive: HCT-15 colon 99.8% | SNB-75 CNS 101% | SNB-19 CNS 94.5% | U251 CNS 98.3% | PC-3 prostate 89.5% | SK-MEL-5 melanoma 58.8% | UACC-62 melanoma 79.1% | SK-MEL-28 melanoma 119%

Cc1ccc(S(=O)(=O)CCCl)cc1
inactive: HCT-15 colon 90.9% | SNB-75 CNS 94.7% | SNB-19 CNS 97.1% | U251 CNS 101% | PC-3 prostate 90.7% | SK-MEL-5 melanoma 114% | UACC-62 melanoma 99.8% | LOX IMVI melanoma 107% | SK-MEL-28 melanoma 115%

COc1ccc(Nc2cc(Cl)ccc2C(=O)O)cn1
inactive: HCT-15 colon 106% | SNB-75 CNS 99.4% | SNB-19 CNS 96.5% | U251 CNS 105% | PC-3 prostate 99% | SK-MEL-5 melanoma 114% | UACC-62 melanoma 96.3% | LOX IMVI melanoma 98.1% | SK-MEL-28 melanoma 98.8%

COc1cc(N)c2ncccc2c1Cl
inactive: HCT-15 colon 90.5% | SNB-75 CNS 99.8% | SNB-19 CNS 98.8% | U251 CNS 101% | PC-3 prostate 93.3% | SK-MEL-5 melanoma 96.4% | UACC-62 melanoma 86.7% | LOX IMVI melanoma 104% | SK-MEL-28 melanoma 121%

COc1ccc2c(Cl)cc(NC(=O)Nc3c(C)cccc3C)nc2c1
inactive: HCT-15 colon 95.7% | SNB-19 CNS 79.3% | U251 CNS 76.1% | PC-3 prostate 72.4% | SK-MEL-5 melanoma 63.6% | UACC-62 melanoma 87.7% | LOX IMVI melanoma 60.7% | SK-MEL-28 melanoma 97%
active: SNB-75 CNS -24.7%

O=[n+]1ccn([O-])c2ccccc21
inactive: HCT-15 colon 110% | SNB-75 CNS 92% | SNB-19 CNS 102% | U251 CNS 100% | PC-3 prostate 92.1% | SK-MEL-5 melanoma 93.2% | LOX IMVI melanoma 97.4% | SK-MEL-28 melanoma 108%

CN(C)Cc1ccccn1
inactive: HCT-15 colon 105% | SNB-75 CNS 95.7% | SNB-19 CNS 103% | U251 CNS 99.4% | PC-3 prostate 90.3% | SK-MEL-5 melanoma 101% | UACC-62 melanoma 97.8% | LOX IMVI melanoma 96.3% | SK-MEL-28 melanoma 102%

CC(C)(C)NCCC(O)c1cc(C(F)(F)F)nc2c(C(F)(F)F)cccc12 (stereo unspecified)
active: LOX IMVI melanoma 1.78%
inactive: HCT-15 colon 79.2% | SNB-75 CNS 78.2% | SNB-19 CNS 87.2% | U251 CNS 54.3% | SK-MEL-5 melanoma 81.8% | UACC-62 melanoma 74.7% | SK-MEL-28 melanoma 117%

Oc1ccc(CCC2CCNc3ccccc32)cc1 (stereo unspecified)
inactive: HCT-15 colon 83.2% | SNB-75 CNS 76.6% | SNB-19 CNS 87.2% | U251 CNS 71.5% | SK-MEL-5 melanoma 58% | UACC-62 melanoma 72% | LOX IMVI melanoma 81.1% | SK-MEL-28 melanoma 94.4%

Clc1cccc(Cl)c1C1CSc2ccccc2N=C1c1ccccc1 (stereo unspecified)
inactive: HCT-15 colon 54.7% | SNB-75 CNS 64.9% | SNB-19 CNS 97.4% | PC-3 prostate 55% | SK-MEL-5 melanoma 86.8% | UACC-62 melanoma 68.9% | SK-MEL-28 melanoma 90.4%
active: LOX IMVI melanoma -4.86%

CCCC(=O)CC(=O)c1ccccc1
inactive: HCT-15 colon 103% | SNB-75 CNS 105% | SNB-19 CNS 103% | U251 CNS 86% | PC-3 prostate 94.7% | SK-MEL-5 melanoma 99.5% | UACC-62 melanoma 103% | LOX IMVI melanoma 97.5% | SK-MEL-28 melanoma 107%

NCC(O)C(O)C(O)C(O)CO (stereo unspecified)
inactive: HCT-15 colon 106% | SNB-75 CNS 91.8% | SNB-19 CNS 104% | U251 CNS 90.5% | PC-3 prostate 81.4% | SK-MEL-5 melanoma 101% | SK-MEL-28 melanoma 108%

Cc1ccc(C)c(CCO)c1
inactive: HCT-15 colon 112% | SNB-75 CNS 95.7% | SNB-19 CNS 101% | U251 CNS 90.6% | SK-MEL-5 melanoma 90.7% | UACC-62 melanoma 103% | LOX IMVI melanoma 100% | SK-MEL-28 melanoma 105%

O=C(c1cccc(C(=O)c2ccc3c4c(cccc24)C(=O)N(c2ccccc2)C3=O)c1)c1ccc2c3c(cccc13)C(=O)N(c1ccccc1)C2=O
inactive: HCT-15 colon 101% | SNB-75 CNS 93.4% | SNB-19 CNS 111% | SK-MEL-5 melanoma 84.4% | UACC-62 melanoma 84.7% | LOX IMVI melanoma 91.2% | SK-MEL-28 melanoma 109%

CC(CC(CCC(=O)O)(c1ccccc1)c1ccccc1)N(C)C (stereo unspecified)
inactive: HCT-15 colon 95.6% | SNB-75 CNS 99.6% | SNB-19 CNS 110% | U251 CNS 92.3% | PC-3 prostate 103% | SK-MEL-5 melanoma 95.5% | UACC-62 melanoma 103% | LOX IMVI melanoma 98.8% | SK-MEL-28 melanoma 104%

Cc1nc(C)c(C(=O)O)cc1C(=O)O
inactive: HCT-15 colon 103% | SNB-75 CNS 91.5% | SNB-19 CNS 109% | U251 CNS 107% | PC-3 prostate 99.7% | SK-MEL-5 melanoma 111% | UACC-62 melanoma 105% | LOX IMVI melanoma 95.8% | SK-MEL-28 melanoma 112%

COc1cccc(C(=O)O)c1OC
inactive: HCT-15 colon 101% | SNB-75 CNS 90.8% | SNB-19 CNS 106% | PC-3 prostate 96.3% | SK-MEL-5 melanoma 104% | LOX IMVI melanoma 99% | SK-MEL-28 melanoma 102%

CCNC(=O)Oc1ccc[nH]c1=O
inactive: HCT-15 colon 97.9% | SNB-75 CNS 85.3% | SNB-19 CNS 98.8% | U251 CNS 104% | PC-3 prostate 96.5% | SK-MEL-5 melanoma 95.2% | UACC-62 melanoma 96.1% | LOX IMVI melanoma 99.1% | SK-MEL-28 melanoma 125%

Cc1ccc(OC(=O)c2ccccc2)cc1
inactive: HCT-15 colon 118% | SNB-75 CNS 108% | SNB-19 CNS 109% | PC-3 prostate 105% | SK-MEL-5 melanoma 101% | UACC-62 melanoma 112% | SK-MEL-28 melanoma 120%

CC(=O)c1cccs1
inactive: HCT-15 colon 99.5% | SNB-75 CNS 96% | SNB-19 CNS 102% | U251 CNS 101% | PC-3 prostate 98.3% | SK-MEL-5 melanoma 110% | UACC-62 melanoma 94.2% | LOX IMVI melanoma 93.1% | SK-MEL-28 melanoma 98.1%
